# p53 PUMA act: mutant p53 pathway re-activators, primary screen, cell-based, SW480, luciferase, single point, HTS; SW480 PUMA-promoter luciferase, p53 mutant reactivation; 28,000 tested, 1.5% active; activation, % at 9.98 µM; AID 624151, 2012; in the data active = activation above about 52%
# STK33 inh: STK33 kinase inhibitors, primary screen, biochemical, luminescence, ADP-Glo, MBP substrate. Serine/threonine-protein kinase 33 (Homo sapiens), Q9BYT3. inhibition, % at 12.5 µM. 27,000 tested, 0.44% active; in the data active = inhibition above about 20%
# Target sequence (Q9BYT3 whole entry, looked up): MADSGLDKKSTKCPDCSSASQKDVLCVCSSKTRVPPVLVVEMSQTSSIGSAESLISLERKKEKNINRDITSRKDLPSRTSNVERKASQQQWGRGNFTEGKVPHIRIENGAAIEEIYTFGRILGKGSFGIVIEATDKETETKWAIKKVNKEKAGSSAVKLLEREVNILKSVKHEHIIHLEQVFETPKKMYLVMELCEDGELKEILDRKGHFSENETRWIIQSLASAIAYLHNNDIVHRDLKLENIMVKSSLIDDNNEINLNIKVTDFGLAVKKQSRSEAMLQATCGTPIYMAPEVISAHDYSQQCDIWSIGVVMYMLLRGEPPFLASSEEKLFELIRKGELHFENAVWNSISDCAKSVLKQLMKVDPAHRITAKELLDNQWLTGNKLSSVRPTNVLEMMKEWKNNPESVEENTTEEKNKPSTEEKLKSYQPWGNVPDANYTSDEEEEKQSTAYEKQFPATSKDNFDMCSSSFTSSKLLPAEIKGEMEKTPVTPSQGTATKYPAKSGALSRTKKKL
# MITF inh: inhibitors of MITF, primary screen, MITF inhibitor project, cell-based, luminescence; TRPM1 promoter luciferase, 24 h; inhibition, % (no concentration beside the values); 37,000 tested, 0.28% active; AID 2240, 2010; in the data active = inhibition above about 85%;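 also: human melanocyte line stably carrying TRPM1 promoter luciferase reporter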
# NOMO-1 viab: NOMO-1 AML cell viability reduction, primary screen, STK33 inhibitor project, CellTiter-Glo luminescence. 37,000 tested, 7.5% active. inhibition, % (concentration not given with the values). NOMO-1 AML viability, 72 h. AID 2330, 2010; in the data active = inhibition above about 80%
# Starred values were filed as active, the others as inactive; . = no result shown. This is one part of a sample in which hits are shown more often than they occur.
SMILES,p53 PUMA act,STK33 inh,MITF inh,NOMO-1 viab
O=C(NCc1cccnc1)c1ccc2c(c1)C(=O)N(CC1CCCO1)C2=O (configuration not stated),10,3,-17,25
O=C(O)CCc1ccc(F)cc1,.,.,6,-17
CC(=O)Oc1ccc2c(c1)CCC1C2CC[C@@]2(C)C1CC[C@@H]2OC(C)=O (some centres not stated),.,4,-8,0
Cc1ccc(Cl)cc1N(CC(=O)O)S(C)(=O)=O,-5,-4,7,3
C[C@@H]1CCCCO[C@@H](CN(C)Cc2ccc(C(=O)Nc3ccccc3N)cc2)[C@@H](C)CN([C@H](C)CO)C(=O)c2cc(NC(=O)Cc3ccccc3)ccc2O1,.,.,-3,127*
C=C[C@@]1(C)CCC2=C([C@H]1OC(C)=O)[C@H](OC(C)=O)CC1[C@](C)(C(=O)OC)CC[C@H](OC(C)=O)[C@]21C (some centres not stated),.,-1,3,21
COc1ccc(S(=O)(=O)Nc2cccc3c2O[C@H](CN(C)Cc2ccc(C(=O)Nc4ccccc4N)cc2)[C@H](C)CN([C@@H](C)CO)C3=O)cc1,.,.,16,127*
Cc1ccc(-c2nc3cc(Cl)cc(Cl)c3o2)cc1NC(=O)COc1ccc([N+](=O)[O-])cc1,-20,-3,17,-4
Oc1ccc2ccccc2c1C1Nc2ccccc2-n2cccc21 (configuration not stated),.,.,36,58
C[C@@H]1CN([C@H](C)CO)C(=O)c2cc(NC(=O)Nc3ccc(F)cc3)ccc2O[C@@H]1CN(C)Cc1ccc(C(=O)Nc2ccccc2N)cc1,.,.,-7,107*
C[C@H](CO)N1C[C@H](C)[C@@H](CN(C)Cc2ccc(Oc3ccccc3)cc2)Oc2c(NC(=O)c3ccc(-c4nccs4)cc3)cccc2C1=O,.,.,40,112*
Cc1sc2nc(SCc3n[nH]c(=S)n3-c3ccccc3)[nH]c(=O)c2c1C,2,4,-28,28
Cc1sc2nc3c4ccccc4c(NCCO)nn3c(=O)c2c1C,.,.,12,-11
Cc1cc(C)c2c(n1)sc1c(Sc3nnc(-c4ccncc4)o3)ncnc12,.,.,-9,15
C=CCN1CCc2cc(O)c(O)cc2C(c2ccccc2)C1 (configuration not stated),3,.,.,.
CC(C)NC(=O)Nc1ccc2c(c1)C(=O)N([C@H](C)CO)C[C@H](C)[C@H](CN(C)Cc1ccc(Cl)c(Cl)c1)OCCCC[C@@H](C)O2,.,2,55,101*
C[C@H]1CN([C@@H](C)CO)C(=O)Cc2cc(NC(=O)Nc3ccc(C(F)(F)F)cc3)ccc2O[C@@H]1CN(C)C(=O)Nc1ccc(C(F)(F)F)cc1,.,2,30,12
C[C@H](CO)N1C[C@H](C)[C@H](CN(C)Cc2ccc(Cl)c(Cl)c2)Oc2c(NC(=O)Nc3ccc(C(F)(F)F)cc3)cccc2C1=O,.,.,10,94*
Nc1[nH]nc2nc3ccccc3nc12,64*,.,.,.
C[C@H]1CN([C@@H](C)CO)C(=O)c2cc(NC(=O)CCC(F)(F)F)ccc2O[C@H]1CN(C)Cc1ccc(C(=O)Nc2ccccc2N)cc1,.,.,5,106*
C[C@@H]1CN([C@@H](C)CO)C(=O)c2cccc(NC(=O)C3CCCCC3)c2O[C@H]1CN(C)Cc1ccc(C(F)(F)F)cc1,.,.,22,105*
Nc1c(S(=O)(=O)c2ccccc2)nnn1-c1ccc(OC(F)(F)F)cc1,3,.,.,.
C[C@H](CO)N1C[C@H](C)[C@H](CN(C)Cc2ccc(-c3ccccc3)cc2)Oc2ccc(NC(=O)Nc3ccccc3)cc2CC1=O,.,1,17,113*
O=[N+]([O-])c1ccc(OCc2nc(-c3ccncc3)no2)cc1,7,-3,-22,21
COC(=O)c1ccccc1NC(=O)CN(c1ccc(I)cc1)S(C)(=O)=O,10,0,-13,16
SMILES,p53 PUMA act,STK33 inh,MITF inh,NOMO-1 viab
Cc1cccc(CSc2nc3c(c(=O)[nH]2)C(C(C)C)C2=C(CC(C)(C)CC2=O)N3)c1 (configuration not stated),-5,.,.,.
CC(=O)N1CCN(c2ccc(OCC3CO[C@](Cn4ccnc4)(c4ccc(Cl)cc4Cl)O3)cc2)CC1 (some centres not stated),.,5,58,107*
C[C@H]1CN([C@@H](C)CO)C(=O)Cc2cc(NC(=O)Cc3ccccc3)ccc2O[C@H]1CN(C)Cc1ccc(-c2ccccc2)cc1,4,1,2,99*
C[C@@H]1CN([C@@H](C)CO)C(=O)c2cc(NC(=O)Nc3ccc(C(F)(F)F)cc3)ccc2O[C@H]1CN(C)S(=O)(=O)c1ccc(Cl)cc1,.,.,-17,93*
C[C@H]1CN([C@@H](C)CO)C(=O)c2cc(NC(=O)NC3CCCCC3)ccc2O[C@@H]1CN(C)Cc1ccc(-c2ccccc2)cc1,.,2,0,38
C[C@H]1CN([C@@H](C)CO)C(=O)c2cc(NS(=O)(=O)c3ccccc3)ccc2O[C@H]1CN(C)Cc1ccc(Oc2ccccc2)cc1,.,2,6,53
CN(C)c1oc(-c2ccc(Cl)cc2)nc1C#N,.,.,-1,27
CCc1ccc2oc(-c3cc(NC(=O)COc4ccc(OC)cc4)ccc3Cl)nc2c1,14,1,-19,32
C[C@H](CO)N1C[C@H](C)[C@H](CN(C)Cc2ccc(C(F)(F)F)cc2)Oc2ccc(NC(=O)Nc3ccc(F)cc3)cc2C1=O,.,0,22,33
COC(=O)c1ccccc1NC(=O)C(C)NS(=O)(=O)c1ccc(Cl)cc1 (configuration not stated),1,1,-4,-7
O=C(COc1ccc([N+](=O)[O-])cc1)Nc1ccccc1N1CCN(C(=O)c2ccc(Cl)cc2)CC1,-4,-2,-6,35
COc1cc2c(ccc3cc(OC)c(OC)c(O)c32)cc1O,.,30*,-4,58
C[C@@H]1CN([C@@H](C)CO)C(=O)c2cccc(NC(=O)c3nc4ccccc4s3)c2O[C@@H]1CN(C)Cc1ccc2c(c1)OCO2,.,.,11,90*
C[C@@H]1CN([C@H](C)CO)C(=O)Cc2cc(NS(=O)(=O)c3ccc(F)cc3)ccc2O[C@H]1CN(C)Cc1ccncc1,9,-1,-7,6
C[C@@H]1CN([C@@H](C)CO)C(=O)c2cccc(NC(=O)Nc3ccc4c(c3)OCO4)c2O[C@@H]1CN(C)Cc1ccc(Cl)c(Cl)c1,.,.,-22,56
C[C@@H]1CN([C@@H](C)CO)C(=O)Cc2cc(NC(=O)Nc3ccc(C(F)(F)F)cc3)ccc2O[C@@H]1CN(C)Cc1ccncc1,-45,-1,12,116*
CN(C)/C=C/C(=O)c1sc(SCc2ccc(Cl)cc2)c2c1CC(C)(C)CC2=O,.,.,-1,113*
Cc1ccc(S(=O)(=O)Nc2cc(Cl)c(O)c(Sc3nc(C)cc(C)n3)c2)cc1,-17,-2,-13,-17
CC(=O)Cc1ccccc1OCC(=O)O,8,-10,5,11

# High-throughput results deposited in PubChem BioAssay by Broad Institute.
